Experimental data taken from PubChem BioAssay (NCI).
Where “and” joins values, the source holds several entries; their conditions need not be identical. Equal values may be shown once. About 83,000 compounds went through this panel and 20% of them were active in at least one assay; those are over-represented in the sample as a whole.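 In brief: 96-well plates, 48 h treatment, single concentration, percent growth endpoint.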 Values without a mark were called inactive. Calls of active or inactive are those of the source. How the source made its calls: active means growth percent below 10; inactive means the rest.

Key:
Assay in all cases: NCI-60 one-dose screen, 48 h (100 = growth as untreated, 0 = no growth, -100 = all killed)
Conditions in all cases: 10 µM unless noted
SR leukemia = test system: SR leukemia
RPMI-8226 leukemia = test system: RPMI-8226 leukemia
OVCAR-8 ovarian = test system: OVCAR-8 ovarian
OVCAR-5 ovarian = test system: OVCAR-5 ovarian
OVCAR-4 ovarian = test system: OVCAR-4 ovarian
SK-OV-3 ovarian = test system: SK-OV-3 ovarian
IGROV1 ovarian = test system: IGROV1 ovarian
OVCAR-3 ovarian = test system: OVCAR-3 ovarian
HS 578T breast = test system: HS 578T breast
NCI/ADR-RES ovarian = test system: NCI/ADR-RES ovarian
T-47D breast = test system: T-47D breast
BT-549 breast = test system: BT-549 breast
MDA-MB-435 melanoma = test system: MDA-MB-435 melanoma
SW-620 colon = test system: SW-620 colon
MCF7 breast = test system: MCF7 breast
HCT-116 colon = test system: HCT-116 colon
HCC-2998 colon = test system: HCC-2998 colon
KM12 colon = test system: KM12 colon
MDA-MB-468 breast = test system: MDA-MB-468 breast

| Compound | growth (SR leukemia) | growth (RPMI-8226 leukemia) | growth (OVCAR-8 ovarian) | growth (OVCAR-5 ovarian) | growth (OVCAR-4 ovarian) | growth (SK-OV-3 ovarian) | growth (IGROV1 ovarian) | growth (OVCAR-3 ovarian) | growth (HS 578T breast) | growth (NCI/ADR-RES ovarian) | growth (T-47D breast) | growth (BT-549 breast) | growth (MDA-MB-435 melanoma) | growth (SW-620 colon) | growth (MCF7 breast) | growth (HCT-116 colon) | growth (HCC-2998 colon) | growth (KM12 colon) | growth (MDA-MB-468 breast) |
| --- | --- | --- | --- | --- | --- | --- | --- | --- | --- | --- | --- | --- | --- | --- | --- | --- | --- | --- | --- |
| O=C(c1ccc(O)cc1)C1[C@H](c2ccc(Cl)cc2)[C@@H](c2ccccc2)NC12C(=O)Nc1ccc(Br)cc12 (stereo partly drawn) | -52.7% (active) | 3.14% (active) | 5.82% (active) | -19.4% (active) | -8.82% (active) | 22% | -40.4% (active) | 2.42% (active) | -5.94% (active) | -37.2% (active) | 2.46% (active) | -76.6% (active) | -41.1% (active) | -58.1% (active) | -22.1% (active) | -75% (active) | -88.6% (active) | -25.4% (active) | -61.1% (active) |
| Fc1ccc(N2CC(Cn3c(C(F)(F)F)cc4c(Cl)ncnc43)C2)c(F)c1 | -60.9% (active) | 24.2% | -87.6% (active) | 107% | -27.1% (active) | 100% | -95.7% (active) | -66.2% (active) | 55.1% | 11.4% | 56.8% | -84.5% (active) | 15.9% | -79.6% (active) | 57.7% | -92.1% (active) | -91.4% (active) | 99.5% | – |
| Cc1cccc(/C=C/c2ccc(NC(=S)NCCCCN(C)C)cc2)c1 | -17.4% (active) | -26.1% (active) | -62.3% (active) | -94.2% (active) | -93.7% (active) | -65.9% (active) | -91% (active) | -55.4% (active) | -54% (active) | -95.1% (active) | -67.8% (active) | -72.6% (active) | -90% (active) | -85.3% (active) | -73.7% (active) | -45.1% (active) | -92.7% (active) | -48.6% (active) | – |
| COc1ccc(N=Nc2c(N)nn3c(-c4ccc([N+](=O)[O-])cc4)ccnc23)cc1 | 98.2% | 94% | 107% | 113% | 92.8% | 106% | 104% | 113% | 89% | 97.8% | 81.6% | 94% | 107% | 98.4% | 95.3% | 97.9% | 113% | 102% | 105% |
| CC(C)(C)c1ccc(OCc2nc3ccccc3n2-c2cccc(N)c2)cc1 | 26.3% and 92.3% | 48.3% and 110% | 72.3% and 110% | 85.7% and 111% | 49.6% and 105% | 103% and 107% | 65.7% and 108% | 53.1% and 128% | 53.9% and 96.3% | 50.2% and 101% | 32.3% and 99.1% | 73.6% and 115% | 70.5% and 102% | 77% and 116% | 32% and 92.1% | 56.8% and 104% | 81.9% and 107% | 54.5% and 105% | 69% and 96.4% |
| Cc1nn(-c2ccccc2)c2nc(C)n(C(=O)N/N=C/c3cccc([N+](=O)[O-])c3)c(=O)c12 | 98.6% | 94% | 94.5% | 84.7% | 53.2% | 106% | 91.9% | 99.8% | 91.2% | 93.3% | 91.4% | 155% | 96.5% | 103% | 77.1% | 87.5% | 113% | 100% | 73.1% |
| Cc1ccc(C(C(=O)NC2CCCCC2)N(Cc2ccccc2Cl)C(=O)c2ccc(CN3CCOCC3)o2)o1 (stereo not drawn) | 103% | 80.4% | 104% | 99.8% | 96.8% | 112% | 92.5% | 110% | 86% | 87.5% | 99.9% | 152% | 102% | 105% | 95.3% | 89.1% | 94.7% | 99.4% | – |
| FC(F)(F)CN1CCN(CCn2c(C(F)(F)F)cc3c(Cl)ncnc32)CC1 | -54.6% (active) | -6.12% (active) | 8.76% (active) | 103% | 21.5% | 71.4% | -80.5% (active) | -47.4% (active) | 47.4% | 75.1% | 59.3% | -27.2% (active) | 38.7% | 11.3% | 25.3% | 1.79% (active) | -96.7% (active) | 70.7% | – |
| O=C(N=Nc1c(O)[nH]c2ccc(Cl)cc12)c1ccc2nc(-c3ccc(Cl)cc3)[nH]c2c1 | 10.6% | 77.8% | -34.8% (active) | 36.2% | -3.41% (active) | 42% | -11.1% (active) | -5.16% (active) | 12.2% | 94.7% | -2.02% (active) | 49% | -32.9% (active) | 3.1% (active) | 1.03% (active) | 9.89% (active) | -34.6% (active) | 42.3% | – |
| COc1ccc(-c2cc(-c3cc(OC)c(OC)c(OC)c3)[nH]c(=O)c2C#N)cc1 | 80.8% | 72.2% | 13.4% | 79.1% | 7.74% (active) | 30.7% | 36.7% | 102% | 24.2% | 42.2% | 34.6% | 70.5% | 73.6% | 93.4% | 86.2% | 34.7% | 67.1% | 75.8% | 79.8% |
| COc1ccc2ccccc2c1/C=C1\SC(=Nc2ccc(O)cc2)NC1=O | 20.8% | -12.7% (active) | 9.1% (active) | 10.3% | 56.2% | 29.6% | 11.3% | 35.5% | 24.1% | -5.75% (active) | 36.4% | -22.6% (active) | 10.9% | 35.4% | 9.63% (active) | 2.32% (active) | -0.301% (active) | 17.3% | – |
| CNS(=O)(=O)N1CCc2c(Br)c3c(c(OC)c2C1CCc1ccccc1)OCO3 (stereo not drawn) | 4.75% (active) | 2.66% (active) | 9.92% (active) | -40% (active) | -2.26% (active) | 16.2% | -6.68% (active) | -48.8% (active) | -22.4% (active) | -10.9% (active) | 6.69% (active) | -68.8% (active) | -67.9% (active) | 8.53% (active) | -22.3% (active) | -16.8% (active) | -12.7% (active) | – | – |
| Cc1ccccc1NC(=O)c1cccc(NC(=O)CCl)c1 | 16.4% | 26% | 46.3% | 70.4% | 73.7% | 81.3% | 29.5% | 49% | 78% | 38.9% | 74.8% | 39.4% | 72.7% | 41.7% | 19.2% | 27.3% | 96.1% | 77.3% | – |
| CC[C@@]12CC(C(=O)OC)=C3Nc4cc5c(cc4[C@@]34CCN(C[C@H]3O[C@H]31)[C@@H]24)[C@@H]1[C@H](O5)[C@@H](O)[C@@]2(CC)CC(C(=O)OC)=C3Nc4cc(O)ccc4[C@@]34CCN1[C@@H]24 | -29.6% (active) | -9.59% (active) | 2.33% (active) | -74.7% (active) | -39% (active) | -32.4% (active) | -65.8% (active) | -15.7% (active) | 6.27% (active) | 6.74% (active) | -37.5% (active) | -87.6% (active) | -54.3% (active) | -71.1% (active) | -56.8% (active) | -50.4% (active) | -85.4% (active) | -46.6% (active) | – |
| COc1ccccc1/C=C/c1cccc(NC(=S)NCCCCN(C)C)c1 | -30.5% (active) | -6.58% (active) | -58.5% (active) | -92.3% (active) | -79.7% (active) | -72.9% (active) | -82.4% (active) | -48.8% (active) | -24.2% (active) | -62.6% (active) | -58.7% (active) | -60.7% (active) | -91.6% (active) | 5.09% (active) | -73.9% (active) | -43.4% (active) | -94.1% (active) | -52.9% (active) | – |
| OC(c1ccccc1)(c1ccccc1)C1CCN(c2ccc3nnc(Cl)n3n2)CC1 | -22.3% (active) | 13.8% | 33.9% | 70% | 30.3% | 90.2% | 39.8% | 42.2% | 71.1% | 18.6% | 9.47% (active) | 2.56% (active) | 42.1% | 56.6% | 10.9% | 22.6% | 55.2% | 30.9% | 30.4% |
